The values below come from PubChem BioAssay (NCI).

Some test systems named below: RPMI-8226 leukemia; OVCAR-8 ovarian; OVCAR-5 ovarian; OVCAR-4 ovarian; SK-OV-3 ovarian; IGROV1 ovarian; OVCAR-3 ovarian; HS 578T breast; NCI/ADR-RES ovarian; T-47D breast; BT-549 breast; MDA-MB-435 melanoma; SW-620 colon; MCF7 breast; HCT-116 colon; HCC-2998 colon; KM12 colon; SR leukemia.
Holding throughout (experiment): NCI-60 one-dose screen, 48 h (100 = growth as untreated, 0 = no growth, -100 = all killed)
Conditions in all cases: 10 µM unless noted

Structures are written as SMILES. This is part of a sample that, as a whole, favours compounds with a hit. Of some 83,000 tested, about 20% had one in any assay.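 The test compound was applied at a single concentration to cells in 96-well plates for 48 hours, and percent growth was recorded.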 Unmarked numbers belong to inactive results. The source made the active and inactive calls. The calls were made as follows: active = growth percent below 10; inactive = the rest.

Turning to `CCOC(=O)C1=C(C)Nc2nnc(Nc3ccccc3)n2C1c1ccccc1` (stereo not given), the growth in the test with RPMI-8226 leukemia is 77%; in the test with OVCAR-8 ovarian, 72.5%; in the test with OVCAR-5 ovarian it was 91.2%; in the test on OVCAR-4 ovarian, 34.6%; in the test with SK-OV-3 ovarian, 94.6%; in the test with IGROV1 ovarian it was 62.8%. Further, the growth in the test on OVCAR-3 ovarian was 5.94% (active); in the test with HS 578T breast it was 75.8%; with NCI/ADR-RES ovarian, 70.8%; with T-47D breast, 58.2%; in the test on BT-549 breast, 84%; in the test on MDA-MB-435 melanoma it was 86.8%. Also, the growth was 35.2% in the test with SW-620 colon; 55.7% in the test on MCF7 breast; 7.91% (active) with HCT-116 colon; 105% with HCC-2998 colon; 94.7% in the test with KM12 colon.

In the case of `O=C1/C(=C/c2ccccc2[N+](=O)[O-])Oc2ccc(O)cc21`, the growth with SR leukemia was 2.82% (active); in the test on OVCAR-8 ovarian it was 20.7%; in the test with OVCAR-5 ovarian it was 38.2%; in the test on OVCAR-4 ovarian, 34.8%; with SK-OV-3 ovarian, 84%; in the test with OVCAR-3 ovarian, -18.9% (active). For the same molecule, the growth in the test with HS 578T breast is 53.6%; in the test on NCI/ADR-RES ovarian it was 49%; in the test with T-47D breast, 44.2%; with BT-549 breast, 49.9%; in the test on SW-620 colon, -14.7% (active); with MCF7 breast, 6.93% (active). Besides, the growth is -20.5% (active) with HCT-116 colon, 73.3% in the test on HCC-2998 colon and 64.2% with KM12 colon.

As to `C#C[C@]1(O)CC[C@H]2[C@@H]3CC=C4c5sc(-c6ccc(OC)cc6)nc5CC[C@]4(C)[C@H]3CC[C@@]21C`, the growth is 23.5% with SR leukemia; 84.6% in the test with OVCAR-8 ovarian; 71.2% with OVCAR-5 ovarian; 97.9% in the test with OVCAR-4 ovarian; 53.8% with SK-OV-3 ovarian; 70.2% in the test on IGROV1 ovarian. Further, the growth in the test with OVCAR-3 ovarian was 83.2%; in the test with HS 578T breast, 2.91% (active); in the test on NCI/ADR-RES ovarian it was 83.8%; in the test on T-47D breast, 73.6%; in the test on BT-549 breast it was 47%; in the test on SW-620 colon, 51.3%. Also, the growth is 27.6% with MCF7 breast, 59.9% in the test on HCT-116 colon, 90.1% with HCC-2998 colon and 60% in the test on KM12 colon.

For the molecule `C#CCOc1ccc(C(Nc2ccc(OC)cc2)c2nnnn2C2CCCCC2)cc1` (stereo not given), the growth is 95.6% in the test with SR leukemia; 95.2% in the test on OVCAR-8 ovarian; 102% in the test with OVCAR-5 ovarian; 103% with OVCAR-4 ovarian; 118% with SK-OV-3 ovarian; 91.6% in the test on IGROV1 ovarian. The growth was 112% in the test on OVCAR-3 ovarian; 95.2% with HS 578T breast; 88.1% in the test with NCI/ADR-RES ovarian; 99.6% in the test with BT-549 breast; 101% with MDA-MB-435 melanoma; 98.3% with SW-620 colon. For the same molecule, the growth with MCF7 breast was 91.7%; in the test on HCT-116 colon, 88.7%; in the test on HCC-2998 colon, 101%; in the test on KM12 colon, 102%.

Take `O=S(=O)(Nc1ccc2c(c1)OC(F)(F)O2)c1ccc(-c2cnc(C3CC3)o2)cc1`: the growth is 27.8% in the test on SR leukemia; 56.3% with OVCAR-8 ovarian; 73.2% in the test on OVCAR-5 ovarian; 59.4% with OVCAR-4 ovarian; 65.6% in the test on SK-OV-3 ovarian; 42.8% with IGROV1 ovarian. Also, the growth was 20.3% in the test on OVCAR-3 ovarian; 40.6% in the test with HS 578T breast; 24.7% in the test with NCI/ADR-RES ovarian; 52.1% in the test with BT-549 breast; 23.7% with SW-620 colon; 19.9% with MCF7 breast. Further, the results for the growth in the test on HCT-116 colon, with HCC-2998 colon and with KM12 colon were 23.7%, 72.8% and 30.9%, respectively.

Turning to `O=S(=O)(Nc1cc(Cl)cc(Cl)c1)c1ccc(-c2cnc(C3CC3)o2)cc1`, the growth is 29.5% in the test with SR leukemia; 47% with OVCAR-8 ovarian; 45.6% in the test on OVCAR-5 ovarian; 63.6% with OVCAR-4 ovarian; 70.2% in the test on SK-OV-3 ovarian; 40.7% in the test on IGROV1 ovarian. The growth in the test with OVCAR-3 ovarian was 17.2%; in the test on HS 578T breast it was 36.7%; in the test on NCI/ADR-RES ovarian, 18.8%; in the test with T-47D breast, 41.7%; in the test on BT-549 breast, 58.4%; in the test with SW-620 colon it was 26.1%. Besides, the growth in the test with MCF7 breast was 20.9%; with HCT-116 colon, 31.3%; with HCC-2998 colon it was 56.7%; in the test with KM12 colon, 24.2%.

Regarding `COc1cc(C2=NN(C(C)=O)C(c3ccc(N4CCOCC4)cc3)C2)cc(OC)c1OC` (stereo not given), the growth in the test with SR leukemia is 108%; with OVCAR-8 ovarian it was 101%; in the test with OVCAR-5 ovarian it was 103%; with OVCAR-4 ovarian it was 107%; in the test with SK-OV-3 ovarian, 97.4%; in the test with IGROV1 ovarian, 98.5%. Further, the growth is 120% with OVCAR-3 ovarian; 108% with HS 578T breast; 99.5% with NCI/ADR-RES ovarian; 92.2% in the test with BT-549 breast; 105% in the test with SW-620 colon; 96.3% in the test on MCF7 breast. The growth with HCT-116 colon was 95.7%; with KM12 colon, 106%.

For the molecule `CN(c1ccc(Cl)cc1)S(=O)(=O)c1ccc(-c2cnc(C3CC3)o2)cc1`, the growth in the test with SR leukemia was 8.67% (active); with OVCAR-8 ovarian, 30.7%; in the test on OVCAR-5 ovarian, 38.3%; in the test on OVCAR-4 ovarian, 54.7%; in the test with SK-OV-3 ovarian, 84.1%; in the test on IGROV1 ovarian it was 28.8%. The growth in the test on OVCAR-3 ovarian was 9.18% (active); with HS 578T breast it was 49.3%; in the test on NCI/ADR-RES ovarian, 13.6%; with T-47D breast it was 58.9%; in the test on BT-549 breast, 35.1%; with SW-620 colon, 25.8%. The growth with MCF7 breast was 15%; with HCT-116 colon, 10.6%; in the test on HCC-2998 colon it was 22.7%; in the test with KM12 colon, 8.94% (active).

As for `CCC(=O)Nc1ccc(-c2nc(-c3cccc(O)c3)c(-c3ccnc(Br)c3)[nH]2)cc1`, the growth is 38.2% in the test with SR leukemia; 51.8% with OVCAR-8 ovarian; 92.9% in the test on OVCAR-5 ovarian; 51.1% in the test with OVCAR-4 ovarian; 93.9% in the test on SK-OV-3 ovarian; 85.4% in the test on IGROV1 ovarian. The growth with OVCAR-3 ovarian is 67.5%; in the test on HS 578T breast it was 23%; in the test on NCI/ADR-RES ovarian it was 96.5%; in the test with BT-549 breast, 74.1%; in the test with SW-620 colon, 84.7%; with MCF7 breast, 13.3%. Besides, the growth in the test on HCT-116 colon is 55.9%; in the test on HCC-2998 colon it was 95.8%; with KM12 colon, 58.9%.
